Measured values as given in PubChem BioAssay (NCI).
Compounds without any hit were thinned out: in the full panel of roughly 83,000, 20% have a hit.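 48-hour exposure, single concentration, 96-well plates; percent growth endpoint where 0 means no net growth. Active: below 10.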 Active and inactive are the calls of the source.

Tests used:
Assay in all cases: NCI-60 one-dose screen, 48 h (100 = growth as untreated, 0 = no growth, -100 = all killed)
Conditions in all cases: 10 µM unless noted
T-47D breast = test system: T-47D breast
BT-549 breast = test system: BT-549 breast
MDA-MB-435 melanoma = test system: MDA-MB-435 melanoma
SW-620 colon = test system: SW-620 colon
MCF7 breast = test system: MCF7 breast
HCT-116 colon = test system: HCT-116 colon
HCC-2998 colon = test system: HCC-2998 colon
KM12 colon = test system: KM12 colon

Measured: growth

Clc1ccc2c(NC3CCC(N4CCOCC4)CC3)ccnc2c1 (stereo unspecified)
inactive: T-47D breast 58% | BT-549 breast 67.4% | MDA-MB-435 melanoma 86.3% | SW-620 colon 85.4% | MCF7 breast 63.7% | HCT-116 colon 47% | HCC-2998 colon 77.8% | KM12 colon 96.4%

Cn1cc(C(=O)c2nc(-c3c[nH]c4ccccc34)no2)c2cc(F)ccc21
inactive: T-47D breast 37.8% | BT-549 breast 48% | SW-620 colon 23.2% | MCF7 breast 19.2% | HCT-116 colon 19.5% | HCC-2998 colon 73.9% | KM12 colon 26.7%
active: MDA-MB-435 melanoma -19.1%

CCN(CC)CC(O)COc1c(Br)c(Br)c(Br)c2c1OC(C)(C)C2 (stereo unspecified)
inactive: T-47D breast 69.5% | BT-549 breast 95.6% | MCF7 breast 73.2% | HCT-116 colon 45.5% | HCC-2998 colon 76% | KM12 colon 53.8%
active: MDA-MB-435 melanoma 1.3% | SW-620 colon -65.9%

O=C(Nc1cccc(Cl)c1)Nc1cccc(Cn2c(=O)[nH]c3ccc(Oc4ncccn4)cc3c2=O)c1
inactive: T-47D breast 16.3% | BT-549 breast 48% | MDA-MB-435 melanoma 42.6% | SW-620 colon 72.3% | MCF7 breast 35.8% | HCT-116 colon 22.9% | HCC-2998 colon 69.7% | KM12 colon 29.5%

O=S(=O)(Nc1ccc(F)cc1F)c1ccc(-c2cnc(C3CC3)o2)cc1
active: MDA-MB-435 melanoma -33.8%
inactive: T-47D breast 31.9% | BT-549 breast 17.2% | SW-620 colon 23.7% | MCF7 breast 20.3% | HCT-116 colon 21.2% | HCC-2998 colon 54.9% | KM12 colon 30.1%

[O-]/[N+](=C\c1ccc(-n2cc(Cc3ccccc3Cc3cn(-c4ccc(/C=[N+](/[O-])c5ccccc5)cc4)nn3)nn2)cc1)c1ccccc1
inactive: T-47D breast 93.8% | BT-549 breast 83.3% | MDA-MB-435 melanoma 109% | SW-620 colon 102% | MCF7 breast 90.6% | HCT-116 colon 91.2% | HCC-2998 colon 104% | KM12 colon 98.8%

COCCn1cc(-c2csc(-c3cn(C)c4ccc(Br)cc34)n2)c2cccnc21
inactive: T-47D breast 17.6% | BT-549 breast 64.6% | MDA-MB-435 melanoma 61.2% | SW-620 colon 21.9% | MCF7 breast 50.2% | HCT-116 colon 49.2% | HCC-2998 colon 25.7% | KM12 colon 23.8%

CCCNc1nc2ccccc2c2c1S(=O)(=O)c1ccc(Cl)cc1C2=O
active: T-47D breast -1.34% | SW-620 colon -4.27% | MCF7 breast 8.27% | HCT-116 colon 5.94%
inactive: BT-549 breast 23% | MDA-MB-435 melanoma 12.2% | HCC-2998 colon 16.2% | KM12 colon 17.1%

CS(=O)(=O)c1ccc(-c2cnn3ccc(-c4cccc(S(=O)(=O)C5CC5)c4)nc23)cc1
active: T-47D breast -6.07%
inactive: BT-549 breast 53.4% | MDA-MB-435 melanoma 59.1% | SW-620 colon 74.2% | MCF7 breast 18% | HCT-116 colon 55.5% | HCC-2998 colon 75.4% | KM12 colon 62%

COc1cc(OC)c(NC(=O)c2cc3ccccc3cc2O)cc1Cl
inactive: T-47D breast 78.7% | MDA-MB-435 melanoma 22.7% | SW-620 colon 21.9% | MCF7 breast 76.1% | HCT-116 colon 18.1% | HCC-2998 colon 61.9% | KM12 colon 18.5%
active: BT-549 breast -25.9%

CC(=O)n1nc(C(=O)OC(C)(C)c2ccccc2)c2ccccc21
inactive: T-47D breast 86.3% | BT-549 breast 99.6% | MDA-MB-435 melanoma 92.1% | SW-620 colon 103% | MCF7 breast 94% | HCT-116 colon 94.8% | HCC-2998 colon 98.2% | KM12 colon 94.7%

C=CCn1c(C)nc2ccc(Nc3nc(Nc4ccc5nc(C)n(CC=C)c5c4)c4ccccc4n3)cc21
inactive: BT-549 breast 72.1%
active: T-47D breast -91% | MDA-MB-435 melanoma -78% | SW-620 colon -80.5% | MCF7 breast -87.9% | HCT-116 colon -97.8% | HCC-2998 colon -52.7% | KM12 colon -84.8%

O=C(c1ccncc1)N1N=C(c2ccc(Cl)cc2)C[C@H]1c1cn(-c2ccccc2)nc1-c1ccccc1
inactive: T-47D breast 87.6% | BT-549 breast 92.5% | MDA-MB-435 melanoma 89.3% | SW-620 colon 101% | MCF7 breast 74.8% | HCT-116 colon 73.5% | HCC-2998 colon 92.2% | KM12 colon 86.1%

O=C(Nc1nc(-c2ccc(Cl)cc2)nc2c1sc(=S)n2-c1ccccc1)C(F)(F)F
inactive: BT-549 breast 28.3% | MDA-MB-435 melanoma 50.6% | SW-620 colon 34.3% | MCF7 breast 57.1% | HCC-2998 colon 68.4% | KM12 colon 32.8%
active: T-47D breast -14.8% | HCT-116 colon 3.7%

COc1ccc(CN2c3ccccc3Sc3ccccc32)cc1F
inactive: T-47D breast 49.7% | BT-549 breast 49.9% | SW-620 colon 23.8% | MCF7 breast 16% | HCC-2998 colon 17.8% | KM12 colon 14%
active: MDA-MB-435 melanoma -33.5% | HCT-116 colon 8.54%

O=S(=O)(NCCNc1nccc(-c2c(-c3ccc(F)c(O)c3)nc3sccn23)n1)c1ccc(O)cc1
inactive: BT-549 breast 55.1% | SW-620 colon 67.1% | MCF7 breast 27.6% | HCT-116 colon 30.4% | HCC-2998 colon 76.5% | KM12 colon 13.9%
active: T-47D breast 6.97% | MDA-MB-435 melanoma 9.31%

COc1ccc(/C=C(\C#N)n2nnc3cc(F)c(F)cc32)cc1
inactive: T-47D breast 23.1% | BT-549 breast 32.2% | SW-620 colon 14.9% | MCF7 breast 22.1% | HCT-116 colon 28% | HCC-2998 colon 69.3% | KM12 colon 34%
active: MDA-MB-435 melanoma -54%

Cc1ccc2c(n1)C(=O)C(Br)=C(C1CCCC1)C2=O
inactive: T-47D breast 90% | BT-549 breast 95.5% | MDA-MB-435 melanoma 108% | SW-620 colon 85.8% | MCF7 breast 89.8% | HCT-116 colon 73.7% | HCC-2998 colon 115% | KM12 colon 99.6%

CCOc1nc(-c2ccccc2)cc2c(O)c(C(=O)N/N=C/c3ccccc3)[nH]c(=O)c12
inactive: T-47D breast 110% | BT-549 breast 167% | MDA-MB-435 melanoma 123% | SW-620 colon 100% | MCF7 breast 101% | HCT-116 colon 111% | KM12 colon 109%
active: HCC-2998 colon 8.59%

C=CCN=c1sc2c(n1NC(=O)c1cc3ccc1CCc1ccc(cc1)CC3)C(=O)c1ccccc1C2=O
active: T-47D breast -3.21% | BT-549 breast -99.1% | MDA-MB-435 melanoma -93.5% | SW-620 colon -59.7% | MCF7 breast -62.8% | HCT-116 colon -32.4% | HCC-2998 colon -33.5% | KM12 colon 6.04%

COc1ccc(-c2nc3cc(C(=O)NCc4ccccc4)ccc3n2C2CCCCC2)cc1
inactive: T-47D breast 68.2% | BT-549 breast 80.9% | MDA-MB-435 melanoma 81.7% | SW-620 colon 94.9% | MCF7 breast 76.6% | HCT-116 colon 82.9% | HCC-2998 colon 79.3% | KM12 colon 57.4%

CSc1nnc(-c2cc3c([nH]c4ccccc43)c(-c3cccc(O)c3)n2)n1-c1ccccc1
inactive: T-47D breast 44.9% | BT-549 breast 37.6% | SW-620 colon 31.3% | MCF7 breast 13.2% | HCT-116 colon 18.3% | HCC-2998 colon 67.3% | KM12 colon 21.6%
active: MDA-MB-435 melanoma -49.9%

Nc1ncnc2c1C(c1ccc(Br)cc1)c1sc3c(F)cccc3c1O2 (stereo unspecified)
inactive: T-47D breast 74.9% | BT-549 breast 100% | MDA-MB-435 melanoma 107% | SW-620 colon 94.5% | MCF7 breast 55.9% | HCT-116 colon 95% | HCC-2998 colon 120% | KM12 colon 91.8%

CN1CCc2nc3sc(C(N)=O)c(N)c3c(-c3cccs3)c2C1
active: HCT-116 colon 4.02% | KM12 colon 6.55%
inactive: T-47D breast 42.9% | BT-549 breast 10.7% | MDA-MB-435 melanoma 29.6% | SW-620 colon 35% | MCF7 breast 12.6% | HCC-2998 colon 53.5%

CC(C)=CCC[C@](C)(O)[C@H]1CC[C@]2(C)[C@@H]1CC[C@@H]1[C@@]3(C)C/C(=C/c4ccco4)C(=O)C(C)(C)[C@@H]3CC[C@]12C
inactive: T-47D breast 97.8% | BT-549 breast 98.1% | MDA-MB-435 melanoma 97.4% | SW-620 colon 99.1% | MCF7 breast 97.2% | HCT-116 colon 97.4% | HCC-2998 colon 105% | KM12 colon 106%

CSc1nc(N)c(NS(=O)(=O)c2ccc(C(C)=O)cc2)c(=O)[nH]1
inactive: T-47D breast 102% | BT-549 breast 98.4% | MDA-MB-435 melanoma 102% | SW-620 colon 102% | MCF7 breast 85.9% | HCT-116 colon 92.7% | HCC-2998 colon 112% | KM12 colon 103%

COc1cc(/C=C/C(=O)c2ccc(F)cc2)ccc1OCCCCOc1ccc(/C=C/C(=O)c2c(C)nc3ccccc3c2C)cc1OC
inactive: T-47D breast 92.7% | BT-549 breast 154% | MDA-MB-435 melanoma 94.4% | SW-620 colon 102% | MCF7 breast 80.1% | HCT-116 colon 90.8% | HCC-2998 colon 100% | KM12 colon 111%

O=C1c2c(c3c4ccccc4[nH]c3c3ccc4ccccc4c23)C(=O)N1CCN1CCOCC1
inactive: T-47D breast 18.6% | BT-549 breast 69.8% | MDA-MB-435 melanoma 58.6% | SW-620 colon 36.1% | MCF7 breast 16.4% | HCT-116 colon 23.4% | HCC-2998 colon 80% | KM12 colon 36.4%

C/C(=N\O)c1ccc(Cl)cc1
inactive: T-47D breast 110% | BT-549 breast 96% | MDA-MB-435 melanoma 112% | SW-620 colon 99.9% | MCF7 breast 101% | HCT-116 colon 97.5% | HCC-2998 colon 95.9% | KM12 colon 118%

Clc1cccc(Nc2ncnc3ccc(-c4cnc5[nH]ccc5c4)cc23)c1
inactive: T-47D breast 28.3% | BT-549 breast 77.4% | MDA-MB-435 melanoma 88.3% | SW-620 colon 107% | MCF7 breast 48.3% | HCT-116 colon 75.1% | HCC-2998 colon 95% | KM12 colon 72.6%

COc1ccccc1CNc1c2ccccc2nc2ccccc12
inactive: T-47D breast 46.2% | BT-549 breast 77% | MDA-MB-435 melanoma 42.6% | SW-620 colon 22.1% | MCF7 breast 16.8% | HCT-116 colon 12.7% | HCC-2998 colon 38.8% | KM12 colon 32.9%

CC1CN(S(=O)(=O)c2oc(-c3ccc(Cl)cc3)nc2C#N)CC(C)O1 (stereo unspecified)
inactive: T-47D breast 27% | BT-549 breast 89% | MDA-MB-435 melanoma 86.4% | MCF7 breast 55.2% | HCC-2998 colon 105% | KM12 colon 100%
active: SW-620 colon -66.1% | HCT-116 colon -53.4%
